POLI inh – qHTS for Inhibitors of Polymerase Iota; Pol iota fluorescent replication assay, 10 min; Potency, µM (top dose mostly 115 µM), hits mostly inhibitors; actives 1% (n = 390,000)
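Pol iota at 10 nM preincubated 15 min with compounds at room temperature; reaction started with fluorescent substrate, 50 nM final. Fluorescence read kinetically at 0 and 10 min; buffer-only wells as negative control.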
WRN helicase inh – qHTS for Inhibitors of WRN Helicase | Bifunctional 3'-5' exonuclease/ATP-dependent helicase WRN (Homo sapiens), Q14191 | WRN helicase unwinding, fluorescent forked duplex, kinetic | Potency, µM (series often up to 114 µM), usual class: inhibitors | actives 0.46% (n = 360,000) | AID 651768, 2012; note: nearly all actives have a fitted effect of over 55% in size
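Kinetic fluorescence helicase assay: unwinding of a quenched forked DNA duplex (100 nM final) with 2 mM ATP final raises red fluorescence (525/598 nm). Compounds sat 15 min at room temperature with 20 nM WRN beforehand.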
Pol kappa inh – qHTS for Inhibitors of Polymerase Kappa; DNA polymerase kappa (Homo sapiens), Q9UBT6; purified Pol kappa, fluorescent DNA synthesis assay, 10 min; Potency, µM (titrated, usually from 107 µM), hits mostly inhibitors; actives 0.53% (n = 400,000); AID 588579, 2011
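10 nM Pol kappa was preincubated with compounds for 15 min at room temperature. Reaction started with 50 nM (final) substrate. Fluorescence read kinetically at 0 and 10 min.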
Pol beta inh – qHTS Assay for Inhibitors of DNA Polymerase Beta | P06746 | Potency, µM (titrated, usually from 114 µM), usual class: inhibitors | Pol beta primer extension/strand displacement, fluorescence kinetic | actives 1.3% (n = 340,000) | AID 485314, 2010
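Curves were derived by four-parameter Hill fits of normalized qHTS data. The kinetic fluorescent primer-extension read was taken at 0 and 10 min after 50 nM substrate, following a 15 min room-temperature preincubation of 10 nM enzyme with compounds.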
Pol eta inh – qHTS for Inhibitors of Polymerase Eta. DNA polymerase eta (Homo sapiens), Q9Y253. recombinant Pol eta, fluorescent DNA replication assay. Potency, µM (series often up to 114 µM), most hits filed as inhibitors. actives 1.2% (n = 390,000). AID 588591, 2011
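Pol eta at 10 nM preincubated with compounds 15 min at room temperature; reaction started with fluorescent substrate (50 nM final) and read kinetically at 0 and 10 min.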
PI5P4K alpha inh – qHTS for Inhibitors of phosphatidylinositol 5-phosphate 4-kinase (PI5P4K) | Phosphatidylinositol 5-phosphate 4-kinase type-2 alpha (Homo sapiens), P48426 | PI5P4Kalpha enzyme, ADP-Glo luminescence, 60 min; hits give low values | max response, % | actives 1.2% (n = 330,000) | AID 652105, 2013; active = max response of -50% or lower; inconclusive = between -30% and -50%; inactive = -30% or higher; note: value at the top dose of about 77 µM
Target sequence (P48426 whole entry, looked up): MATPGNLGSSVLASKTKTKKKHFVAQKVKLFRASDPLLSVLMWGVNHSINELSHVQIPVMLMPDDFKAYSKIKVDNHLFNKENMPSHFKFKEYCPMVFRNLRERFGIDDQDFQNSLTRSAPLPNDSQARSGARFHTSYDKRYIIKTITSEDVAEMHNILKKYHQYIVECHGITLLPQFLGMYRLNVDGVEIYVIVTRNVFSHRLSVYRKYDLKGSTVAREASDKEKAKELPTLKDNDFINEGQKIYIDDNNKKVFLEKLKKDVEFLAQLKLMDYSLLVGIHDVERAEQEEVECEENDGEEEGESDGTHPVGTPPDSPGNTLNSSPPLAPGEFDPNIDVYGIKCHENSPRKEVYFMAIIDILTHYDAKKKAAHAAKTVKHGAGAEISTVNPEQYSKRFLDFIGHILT
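Human PI5P4Kalpha with substrate in 0.038 M HEPES pH 7.4, 0.28 mM EGTA, 0.1% CHAPS, 5% DMSO; reaction started with 5 microM ATP (final), 60 min at room temperature. ADP formed read by ADP-Glo luminescence.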
A number is an active result; . = inactive; ? = inconclusive; / = no result given; [ ] = remark or other dose. This is a sample that favours compounds with a hit; in the whole collection about 2.8% have one here. Unless noted, calls come from the whole dose curve; as a rule, active = well fitted curve in the direction sought with a large enough effect; inconclusive = small, poorly fitted or top-dose-only effect, or another doubt; inactive = no such curve, though single readings can be large; an effect the other way counts as inactive or inconclusive.

SMILES | POLI inh | WRN helicase inh | Pol kappa inh | Pol beta inh | Pol eta inh | PI5P4K alpha inh
CC(C)C(=O)Nc1ccc(C(=O)NNC(=O)C(c2ccccc2)c2ccccc2)cc1 | 79µM | .[11.6 µM] | . | ? | . | /
COCCCNc1nc(NCc2ccc(C)cc2)c2cnn(C)c2n1 | . | / | . | . | / | /
COc1ccc(CCNC(=O)CSc2nc3sc(C(=O)O)c(C)c3c(=O)[nH]2)cc1OC | . | . | . | . | . | -71
Cc1ccc(C(=O)N/N=C/c2ccoc2)cc1C | . | . | . | 25.1µM | ? | ?
COc1ccccc1CNC(=O)CCNS(=O)(=O)c1ccc2[nH]c(=O)oc2c1 | . | .[11.6 µM] | . | ? | 79.4µM | .
COc1ccc(Nc2nnc(-c3ccc(C)c(S(N)(=O)=O)c3)c3ccccc23)cc1 | . | / | . | ? | . | /
COc1ccc(CCNC(=O)CCCn2nc(C)c3sc4ccccc4c3c2=O)cc1OC | . | / | . | 35.5µM | . | /
CC1=C(C(=O)OCc2ccccc2)C(c2ccccc2Cl)NC(=O)N1CCCCCC(=O)O (centres undefined) | . | . | . | . | . | .
CCOC(=O)c1cnc2ccc(Cl)cc2c1Nc1ccc(OCC)cc1 | . | / | . | . | . | /
Cc1cccc2[nH]cc(/C=C3/C=Nc4ccccc43)c12 | . | / | . | / | / | /
Cc1cc(=O)[nH]c(-n2[nH]c3c(c2=O)CCCC3)n1 | 14µM | . | . | . | . | /
CC1=C(O)C(=O)C(C2=C(O)C(=O)C(C)=C(O)C2=O)=C(O)C1=O | . | . | ? | / | . | ?
COc1ccc(CCNC(=O)c2cnc3sc(N4CCOCC4)nn3c2=O)cc1OC | . | / | . | . | . | /
CCCc1oc(C(=O)O)cc1CN1CCOCC1 | . | . | . | . | . | /
CO/N=C(/C(=O)N[C@@H]1C(=O)N2C(C(=O)O)=C(CSc3nc(C)c(CC(=O)O)s3)CS[C@H]12)c1csc(N)n1 | / | / | .[19.4 µM] | / | / | /
N=c1c(S(=O)(=O)c2ccc(Cl)cc2)cc2c(=O)n3ccccc3nc2n1Cc1ccco1 | ? | . | . | 8.91µM | ? | .
O=C(NCc1ccco1)[C@@H]1CSC2c3ccccc3C(=O)N21 (some centres undefined) | 20µM | . | ? | . | 14.1µM | ?
Cc1cccc(N2CCN(CC(=O)NCc3ccccc3)CC2)c1C | . | . | . | . | . | .
O=C(COc1ccccc1-c1ccccc1)N/N=C/c1cccc2ccccc12 | . | . | . | ? | . | .
COc1ccc(N2Cc3cccc(C(=O)NC(C)CCc4ccco4)c3C2=O)cc1 (centres undefined) | ? | 35µM | ? | 7.9µM | 22µM | .
COc1cc(NC(=O)c2ccco2)c(OC)cc1NC(=O)c1cc(OC)c(OC)c(OC)c1 | . | . | . | 40µM | . | /
Cc1ccccc1-c1nnc(CN2CCN(c3cc(Cl)ccc3C)CC2)o1 | . | / | . | . | . | /
COc1ccc2c(CC(=O)OCC(=O)Nc3ccc(C)cc3)coc2c1 | ? | .[11.6 µM] | ? | / | 20µM | .
O=C(O)c1ccc2c(c1Nc1ccccc1)C(=O)c1ccccc1C2=O | . | .[11.6 µM] | . | . | ? | -54
CCOC(=O)C1Nc2ccccc2C2C(O)C(O)CC12 (centres undefined) | 25.1µM | . | . | / | . | .
SMILES | POLI inh | WRN helicase inh | Pol kappa inh | Pol beta inh | Pol eta inh | PI5P4K alpha inh
Cc1cccc(-n2ccc(=O)c(C(=O)Nc3ccc(S(=O)(=O)Nc4nccs4)cc3)n2)c1 | . | .[11.6 µM] | . | 89µM | ? | ?
COc1cc(OC)c(/C=C/c2ccncn2)c(OC)c1 | ? | / | . | / | / | /
Cc1ccccc1OCc1nnc(SCC(=O)O)n1-c1ccccc1 | ? | . | . | . | . | ?
CC(C)n1cc(/C=C2/NC(=O)NC2=O)c2ccccc21 | . | . | . | . | . | .
Cc1ccc(NC(=O)NCCOCCn2c(=O)oc3ccccc32)cc1C | . | / | . | . | . | /
COc1ccccc1CNC(=O)c1cc2c(=O)n(Cc3cccs3)ccc2nc1C | . | / | . | . | . | /
O=C(O)c1ccc2c(c1)C(=O)N(N1C(=O)c3ccccc3C1=O)C2=O | . | . | . | 25.1µM | . | .
FC(F)(F)c1cccc(N2CCCCC2)c1 | / | . | / | / | / | .
O=C(Nc1ccccc1O)c1ccc2c(c1)C(=O)N(N1C(=O)c3ccccc3C1=O)C2=O | . | . | . | 28.2µM | . | .
CN(C(=O)CSc1nc(C2CCCC2)nc2c1c(=O)n(C)c(=O)n2C)c1ccccc1 | . | / | . | . | . | /
CC1=C(C(=O)OCc2ccccc2)C(c2ccccc2OS(=O)(=O)c2ccc(C)cc2)NC(=O)N1CCCC(=O)O (centres undefined) | ? | . | . | / | . | -71.9
CCOC(=O)C1=C(C)N(Cc2ccccc2)C(=O)NC1c1ccccc1OS(=O)(=O)c1ccccc1[N+](=O)[O-] (centres undefined) | . | . | . | / | . | .
CC(C)(C)c1ccc(/C=C/C(=O)Nc2ccc(S(N)(=O)=O)cc2)cc1 | . | / | . | . | . | /
Cc1cccc(CC(=O)NCCc2csc(-c3ccc(C(F)(F)F)cc3)n2)c1 | . | / | . | . | . | /
N=c1c(C(=O)NCc2ccco2)cc2c(=O)n3ccccc3nc2n1CCc1ccccc1 | ? | . | . | 31.6µM | ? | .
CC1CCN(S(=O)(=O)c2nnc(NC(=O)c3cccc(Br)c3)s2)CC1 | . | / | . | . | . | /
COc1cccc2cc(-c3nc(-c4ccccc4F)no3)c(=O)oc12 | . | / | . | . | . | /
COc1ccc(Br)cc1C=NNS(=O)(=O)c1ccc(C)cc1 | / | . | / | / | . | .
CN1CC(O)C2=CC(=O)C(=O)C=C21 (centres undefined) | / | / | 0.32µM | / | / | /
COc1ccc(S(=O)(=O)CC(=O)c2cc3cccc(C)c3oc2=O)cc1 | ? | . | . | ? | 50.1µM | ?
CCC1CN(C(=O)N2CCC(C(=O)Nc3cc(C)ccc3C)CC2)c2ccccc2O1 (centres undefined) | . | / | . | . | . | /
COc1cccc2cc(C(=O)N3CC(C)OC(C)C3)c(=O)oc12 (centres undefined) | . | . | . | . | . | .
CCOC(=O)C1(Cc2ccc(OC)cc2)CCN(C(=O)C2=CCCC2)CC1 | . | . | . | . | . | -94.5
CNC(=O)CSc1nc2nn(-c3ccccc3)c(=O)c-2c2n1CCCCC2 | . | . | . | . | . | /
Cc1cccc(N2CSC3=C(C#N)C(c4ccc(C)o4)CC(=O)N3C2)c1 (centres undefined) | / | / | / | 5µM | / | /
CCOc1ccccc1-c1nc(-c2ccc(NC(=O)Cc3ccc(OC)cc3)cc2)no1 | ? | . | . | 32µM | ? | .
COc1ccc(NC(=O)c2cc3c(s2)CCC3)cc1S(=O)(=O)N1CCOCC1 | 35.5µM | . | ? | ? | ? | ?
CCC(=O)OCCNc1cc(Sc2nc3ccccc3s2)c2nonc2c1[N+](=O)[O-] | ? | . | . | . | . | /
